Screening data deposited in PubChem BioAssay by Johns Hopkins Ion Channel Center.
KCNQ2 enhance: enhances the rat KCNQ2 potassium channel | O88943 | CHO-K1 KCNQ2, FluxOR thallium flux fluorescence; stronger effect = higher value | B-score at 10 µM | actives 0.54% (n = 310,000) | AID 2239;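 active = fluorescence ratio B-score at least 3 SD of library B-scores, with initial fluorescence B-score within 3 of them, cut at about 5.3 in these data; same plate scores as AID 2156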;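 note: B-score of peak minus minimum over baseline fluorescence ratio after K+ and Tl+ stimulus; positive B-score means potentiation of KCNQ2 with more thallium influx and brighter signal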
Target sequence (O88943 whole entry, looked up): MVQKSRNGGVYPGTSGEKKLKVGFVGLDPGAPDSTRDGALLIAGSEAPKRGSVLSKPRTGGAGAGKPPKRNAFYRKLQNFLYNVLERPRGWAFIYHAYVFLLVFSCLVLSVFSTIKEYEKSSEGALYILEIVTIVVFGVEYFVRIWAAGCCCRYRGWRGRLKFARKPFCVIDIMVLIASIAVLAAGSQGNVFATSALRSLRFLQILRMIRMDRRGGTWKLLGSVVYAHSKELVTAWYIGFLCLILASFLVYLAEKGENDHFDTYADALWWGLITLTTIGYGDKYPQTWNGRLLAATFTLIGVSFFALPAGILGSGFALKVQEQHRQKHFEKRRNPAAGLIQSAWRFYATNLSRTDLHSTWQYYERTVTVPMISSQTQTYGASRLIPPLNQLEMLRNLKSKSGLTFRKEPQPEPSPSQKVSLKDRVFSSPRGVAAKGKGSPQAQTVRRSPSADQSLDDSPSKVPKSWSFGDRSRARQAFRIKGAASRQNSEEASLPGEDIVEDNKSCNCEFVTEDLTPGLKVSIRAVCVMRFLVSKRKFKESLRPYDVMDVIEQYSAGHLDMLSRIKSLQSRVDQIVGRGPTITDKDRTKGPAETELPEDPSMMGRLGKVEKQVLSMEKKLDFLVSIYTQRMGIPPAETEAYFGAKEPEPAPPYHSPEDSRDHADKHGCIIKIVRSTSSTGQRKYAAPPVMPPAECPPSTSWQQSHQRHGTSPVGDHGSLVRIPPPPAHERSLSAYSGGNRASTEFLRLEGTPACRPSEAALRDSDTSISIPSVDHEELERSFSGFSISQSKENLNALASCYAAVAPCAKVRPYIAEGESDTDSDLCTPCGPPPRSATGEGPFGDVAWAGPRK
KCNQ2 block: inhibitors of rat KCNQ2 potassium channel; CHO-K1 KCNQ2, FluxOR thallium flux, 20 min; stronger effect = lower value; AID 2156; actives 1.1% (n = 310,000); B-score at 10 µM; O88943;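 active = fluorescence ratio B-score at most minus 3 library SDs, with starting brightness B-score within 2 library SDs, cut at about -5.5 in these data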
Kir21 confirm: confirmation of mouse Kir2.1 potassium channel inhibitors. shares compounds with KCNQ2 enhance. Kir2.1-expressing cells, FluxOR thallium flux fluorescence; stronger effect = lower value. Tl flux remaining, % of negative control (stronger effect = lower value), % at 10 µM. actives 41% (n = 2,300). AID 2032;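 active = Primary-screen hit whose thallium flux fell at least 3 control SD below untreated wells in both duplicates, with normal baseline fluorescence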;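 note: 0% = blank wells without stimulus and 100% = stimulated no-compound controls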
HEK293 ctr: alters thallium flux in parental HEK293 cells, Kir2.1 counter-screen; shares compounds with KCNQ2 enhance; FluxOR thallium flux fluorescence; 0% = unstimulated blank wells; FluxOR signal as % of negative control (100 = no effect), % at 10 µM; actives 19% (n = 2,300); AID 2105;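 active = dye signal at least 3 control SD above or below untreated wells in both duplicates, raw fluorescence within 3, either direction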;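 note: percent is based on the flux ratio of peak minus minimum fluorescence over baseline F0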
CHO-K1 Tl ctr: alters thallium flux in parental CHO-K1 cells, KCNQ2 counter-screen; activity increase over 3SD of controls, % at 10 µM; FluxOR thallium flux fluorescence; zero = vehicle mean+3SD, 100% = vehicle-minus-blank window; shares compounds with KCNQ2 enhance; actives 43% (n = 1,200); AID 2282;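 active = signal rise of at least 3 SD above the untreated control mean, in both duplicate wells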;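 note: counter screen of KCNQ2 potentiator hits so any rise reflects channel-independent effects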
KCNQ1 sel pot: human KCNQ1 counter-target activity of KCNQ2 potentiators; shares compounds with KCNQ2 enhance; CHO KCNQ1 stable, FluxOR thallium flux fluorescence; beyond 3SD, as % of vehicle-control signal; activation over 3SD threshold, % at 10 µM; actives 28% (n = 1,200); AID 2283;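 active = fluorescence ratio rise of at least 3 SD of vehicle wells above their mean, in both replicate wells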;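 note: 0% = vehicle mean plus 3 SD and 100% = vehicle minus unstimulated blank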
KCNQ2 pot confirm: rat KCNQ2 channel potentiator confirmation. shares compounds with KCNQ2 enhance. CHO-KCNQ2 cells, FluxOR thallium flux fluorescence. potentiation, less the hit threshold, % at 10 µM. actives 68% (n = 1,200). AID 2287;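 active = fluorescence ratio rising 3 SD or more over the vehicle control mean in both replicates, plus primary screen hit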;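 note: peak minus minimum thallium fluorescence divided by baseline after K/Tl stimulus; 0% = vehicle mean plus 3 SD and 100% = vehicle minus unstimulated blank difference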
Kir21 spec: selectivity of KCNQ2 potentiators: effect on mouse Kir2.1; shares compounds with KCNQ2 enhance; actives 2% (n = 1,200); HEK293 Kir2.1, FluxOR thallium flux fluorescence; AID 2345; activity over 3SD threshold, % at 10 µM;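 active = fluorescence ratio rise of at least 3 SD above the vehicle-control mean, seen in both replicates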;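 note: 0% = vehicle mean plus 3 SD and 100% = vehicle minus no-stimulus blank window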
KCNQ2 W236L MoA: rat KCNQ2 W236L mutant potentiation by KCNQ2 potentiators | AID 2558 | shares compounds with KCNQ2 enhance | CHO KCNQ2-W236L, automated patch clamp current | current increase over 3SD of negative controls (%), stronger effect = higher value, % at 25 µM | actives 10% (n = 940);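 active = current increase at least 3 SD of the untreated controls above them in both duplicate recordings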
Numbers without * were called inactive. In the library only some 1.6% were active in any assay of this set; here they are far more common.

Screening CN(C(=O)c1ccc2c(=O)n3c(nc2c1)CCCCC3)c1cccc(Cl)c1 returned KCNQ2 block inactive.
Screening CC(CCc1ccccc1)NCc1cccc2ccccc12 (centres undefined) returned KCNQ2 block inactive, Kir21 confirm 19%* and HEK293 ctr inactive.
For CCCCN(Cc1cccs1)S(=O)(=O)c1csc(C(N)=O)c1 the results were KCNQ2 block inactive, Kir21 confirm 46%* and HEK293 ctr inactive.
CC(C)c1nc(SCC(=O)N2CCCCCC2)c2c(=O)n(C)c(=O)n(C)c2n1 was read as KCNQ2 enhance 17*, KCNQ2 block inactive, Kir21 confirm inactive, HEK293 ctr inactive, CHO-K1 Tl ctr 6.8*, KCNQ1 sel pot -11, KCNQ2 pot confirm 54*, Kir21 spec -20 and KCNQ2 W236L MoA inactive.
Screening CC(C)NS(=O)(=O)c1ccc(CCC(=O)NCc2ccncc2)cc1 returned KCNQ2 enhance 0.03 and KCNQ2 block inactive.
`COc1ccccc1C(=O)OCCNC(=O)Cn1cnc2c1c(=O)n(C)c(=O)n2C` gave KCNQ2 enhance 0.46 and KCNQ2 block inactive.
CCc1nc(C)cn1S(=O)(=O)c1cc(C)c(OC)cc1C was read as KCNQ2 enhance 1.6 and KCNQ2 block inactive.
COCCCn1c2nc3ccccc3nc2c2c(=O)n(CC3CCCO3)cnc21 (centres undefined) was read as KCNQ2 enhance 0.02 and KCNQ2 block inactive.
For O=C(Nc1ccccc1Cl)Oc1ccc(-c2ccccc2)cc1 the results were KCNQ2 block inactive.
Screening Cn1cc(Cl)c(C(=O)N/N=C/c2ccc3c4c(cccc24)CC3)n1 returned KCNQ2 block inactive.
Screening CC(C)c1ccc(C2/C(=C(/O)c3ccc(F)cc3)C(=O)C(=O)N2CCCN2CCOCC2)cc1 (centres undefined) returned KCNQ2 enhance 0.39 and KCNQ2 block inactive.
`CN(C1=C(NC(=O)c2ccccc2)C(=O)c2ccccc2C1=O)C1CCS(=O)(=O)C1` (centres undefined) gave KCNQ2 enhance 3.5 and KCNQ2 block inactive.
For CC(C)Cc1csc(NC(=O)c2ccc(Br)cc2)c1C(=O)O the results were KCNQ2 enhance 6.1*, KCNQ2 block inactive, Kir21 confirm inactive, HEK293 ctr 126%*, CHO-K1 Tl ctr 6.1*, KCNQ1 sel pot 16*, KCNQ2 pot confirm 18*, Kir21 spec -28 and KCNQ2 W236L MoA inactive.
COc1ccccc1N(C(=O)CNC(=O)c1ccco1)C(C(=O)NCC1CCCO1)c1ccccc1 (centres undefined) was read as KCNQ2 block inactive.
Screening C/C(=N\NC(=O)c1cccc(Br)c1)c1ccccn1 returned KCNQ2 enhance 7.7*, KCNQ2 block inactive, Kir21 confirm inactive, HEK293 ctr inactive, CHO-K1 Tl ctr -19, KCNQ1 sel pot -11, KCNQ2 pot confirm -23 and Kir21 spec -36.
For COc1ccc(OC)c(-c2csc(N(Cc3ccco3)C(=O)c3cccs3)n2)c1 the results were KCNQ2 block inactive.
For COc1ccc(C(=O)CSc2nnc(CN3CCCCC3)n2-c2ccc(Cl)cc2)cc1OC the results were KCNQ2 block inactive.
O=C1C=CC(=O)C(C2=C3C(=O)N(CCc4ccccc4)CC(=O)N3CCC2)=C1 was read as KCNQ2 enhance 0.29, KCNQ2 block inactive, Kir21 confirm 69%* and HEK293 ctr 69%*.
Cc1ccc(C(C2C(=O)CC(C)(C)CC2=O)C2C(=O)CC(C)(C)CC2=O)s1 was read as KCNQ2 enhance 5.6*, KCNQ2 block inactive, Kir21 confirm inactive, HEK293 ctr inactive, CHO-K1 Tl ctr -1, KCNQ1 sel pot -20, KCNQ2 pot confirm -31 and Kir21 spec -58.
Screening Nc1nc2c(s1)CCCCCCCCCC2 returned KCNQ2 enhance 6*, KCNQ2 block inactive, Kir21 confirm 64%*, HEK293 ctr 70%*, CHO-K1 Tl ctr -40, KCNQ1 sel pot 89*, KCNQ2 pot confirm -9, Kir21 spec -73 and KCNQ2 W236L MoA inactive.
CCOc1ccc(-c2cc(N)n(S(=O)(=O)c3ccc(OC)cc3)n2)cc1 was read as KCNQ2 enhance 2 and KCNQ2 block inactive.
For CCOC(=O)[C@@H]1[C@H]2COc3ccccc3[C@@H]2N2C(=O)N(c3ccccc3)C(=O)[C@]12C the results were KCNQ2 block inactive.
For CCC1(c2ccccc2)NC(=O)N(CC(=O)Nc2ccc(N3CCCC3)cc2C)C1=O (centres undefined) the results were KCNQ2 block inactive.
For Cc1ccccc1NC1=C/C(=N\S(=O)(=O)c2ccc(C(=O)O)cc2)c2ccccc2C1=O the results were KCNQ2 enhance 7.2*, KCNQ2 block inactive, Kir21 confirm inactive, HEK293 ctr inactive, CHO-K1 Tl ctr -10, KCNQ1 sel pot -14, KCNQ2 pot confirm 8.9*, Kir21 spec -6 and KCNQ2 W236L MoA 16%*.
Cc1ccc(C)c(S(=O)(=O)Nc2ccc(O)cc2)c1 was read as KCNQ2 enhance 3.1 and KCNQ2 block inactive.
CC1CCCN(C(=O)CNS(=O)(=O)c2cccs2)C1 (centres undefined) was read as KCNQ2 block inactive.
For Cc1ccc(-c2nn(-c3ccccc3)cc2CO)cc1 the results were KCNQ2 block inactive.
For CCOc1ccc(Cl)cc1CNCCCSc1ncccn1 the results were KCNQ2 block inactive.
`CNCC[C@H](Oc1cccc2ccccc12)c1cccs1` gave KCNQ2 block inactive, Kir21 confirm inactive and HEK293 ctr inactive.
Screening Cc1cc(C)c2[nH]c(=O)c(C(c3nnnn3CC3CCCO3)N3CCC(C)CC3)cc2c1 (centres undefined) returned KCNQ2 block inactive.
CC(C)(C)c1cc(C(=O)NNC(=O)c2ccc(Cl)cc2)no1 was read as KCNQ2 enhance 9.1*, KCNQ2 block inactive, Kir21 confirm inactive, HEK293 ctr 266%*, CHO-K1 Tl ctr 1.4*, KCNQ1 sel pot 88*, KCNQ2 pot confirm 5.3*, Kir21 spec -42 and KCNQ2 W236L MoA inactive.
Screening O=C(O)CN1C(=O)/C(=C2\C(=O)N(Cc3ccccc3Cl)c3ccccc32)SC1=S returned KCNQ2 enhance 6.2*, KCNQ2 block inactive, Kir21 confirm inactive, HEK293 ctr inactive, CHO-K1 Tl ctr -11, KCNQ1 sel pot -11, KCNQ2 pot confirm -21 and Kir21 spec -42.
`CCc1ccc(C(=O)NNC(=O)CCC2CCCCC2)cc1` gave KCNQ2 enhance 4.5 and KCNQ2 block inactive.
`COc1ccc(OCC(=O)NNC(=O)C(=O)Nc2cc(OC)ccc2OC)cc1` gave KCNQ2 enhance 11*, KCNQ2 block inactive, Kir21 confirm inactive, HEK293 ctr 264%*, CHO-K1 Tl ctr 42*, KCNQ1 sel pot -5, KCNQ2 pot confirm 8.0*, Kir21 spec -26 and KCNQ2 W236L MoA inactive.
Screening CC(NC(=O)/C(C#N)=C/c1cn[nH]c1-c1ccccc1)c1ccccc1 (centres undefined) returned KCNQ2 block inactive.
